This note sets out measurements from PubChem BioAssay (NCI).

The structures appear in SMILES notation. The panel holds about 79,000 compounds, 15% with a hit somewhere; the sample as a whole holds those more often. A number with no mark means an inactive call. Activity calls are given as the source filed them. No stated cut-off is given here; in the data, active means growth inhibition above about 70%; inactive means the rest.

The nature of test [1]: NCI Yeast Anticancer Drug Screen. Data for the rad50 strain (AID 155).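 Further: 0% = growth of vehicle-only cultures of the same strain.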 Particulars: S. cerevisiae rad50 strain growth inhibition, stronger effect = higher value. An outline of the steps:
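Genetically altered yeast (DNA repair pathway); compound treatment; growth inhibition vs vehicle ctrl.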

Test [2] can be described thus: NCI Yeast Anticancer Drug Screen. Data for the mec2-1 strain (AID 157). Particulars: S. cerevisiae mec2-1 strain, stronger effect = higher value. An outline of the steps:
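Compounds were applied to mec2-1 yeast cells. Their growth was then compared with that of vehicle-treated cultures to give growth inhibition.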

Test [3] can be described thus: NCI Yeast Anticancer Drug Screen. Data for the sgs1 mgt1 strain (AID 161).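 Further: 0% = growth of cultures given vehicle only.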 The settings on record: S. cerevisiae sgs1 mgt1 strain, stronger effect = higher value. An outline of the steps:
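Yeast cells carrying a defined DNA-repair defect were exposed to test compounds. Growth inhibition was measured relative to vehicle-treated controls.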

A short description of test [4]: NCI Yeast Anticancer Drug Screen. Data for the cln2 rad14 strain (AID 165).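 Further: 0% = growth equal to vehicle treated cultures.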 Particulars: S. cerevisiae cln2 rad14 strain, stronger effect = higher value. An outline of the steps: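 Strain: cln2 rad14 yeast, altered in cell cycle control and DNA damage repair. Read-out: growth inhibition vs vehicle.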
Test [5] can be described thus: NCI Yeast Anticancer Drug Screen. Data for the bub3 strain (AID 167). Particulars: S. cerevisiae bub3 mutant strain, stronger effect = higher value. An outline of the steps:
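Yeast carrying a defined mutation is treated with each compound, and growth is compared with that of vehicle-exposed cells to give inhibition.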

Test [6] is described as follows: NCI Yeast Anticancer Drug Screen. Data for the mlh1 rad18 strain (AID 175). Particulars: S. cerevisiae mlh1 rad18 strain growth inhibition, stronger effect = higher value. An outline of the steps: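 A repair-deficient yeast strain is exposed to test compound, and growth is scored relative to vehicle-treated controls.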
Where [7] appears, read: at 5.0 µM (retest, dose inferred, filed as 0.5).
[8] abbreviates: at 50.0 µM (retest, dose inferred, filed as 5.0).

In the case of `C/C(=N\NC(N)=S)c1ccc(Oc2ccccc2)cc1`, the growth inhibition in test [1] (setting [7]) is 50%; in test [1] (setting [8]), 77% (active); in test [1] (at 50.0 µM), 98.9% (active); in test [2] (setting [7]), 43%; in test [2] (setting [8]), 75% (active); in test [2] (at 50.0 µM), 98.5% (active). Besides, the growth inhibition in test [3] (setting [7]) is 65%; in test [3] (setting [8]), 93% (active); in test [3] (at 50.0 µM), 99% (active); in test [4] (setting [7]), 27%; in test [4] (setting [8]), 70% (active); in test [4] (at 50.0 µM), 98.5% (active). The growth inhibition in test [5] (setting [7]) was 35%; in test [5] (setting [8]), 70% (active); in test [5] (at 50.0 µM) it was 98.8% (active); in test [6] (setting [7]) it was 63%; in test [6] (setting [8]) it was 89% (active); in test [6] (at 50.0 µM), 97.8% (active).
`CC(C)(C)C(=O)OC(N)/C=C/c1ccccc1` (configuration not stated): the growth inhibition in test [1] (setting [7]) is 21%; in test [1] (setting [8]), 24%; in test [1] (at 50.0 µM) it was 1.75%; in test [2] (setting [7]), 15%; in test [2] (setting [8]) it was 16%; in test [2] (at 50.0 µM), -10.2%. Besides, the growth inhibition in test [3] (setting [7]) was 13%; in test [3] (setting [8]), -36%; in test [3] (at 50.0 µM), 78.8% (active); in test [4] (setting [7]) it was 14%; in test [4] (setting [8]) it was -52%; in test [4] (at 50.0 µM), 36.7%. Besides, the growth inhibition in test [5] (setting [7]) was 7%; in test [5] (setting [8]) it was -24%; in test [5] (at 50.0 µM), 82.7% (active); in test [6] (setting [7]) it was 23%; in test [6] (setting [8]), 24%; in test [6] (at 50.0 µM), -19.9%.
Regarding `CC(=O)Nc1cc(F)c2c(c1)Cc1ccccc1-2`, the growth inhibition in test [1] (setting [7]) is 5%; in test [1] (setting [8]), 77% (active); in test [1] (at 50.0 µM), -1.75%; in test [2] (setting [7]) it was -2%; in test [2] (setting [8]) it was 59%; in test [2] (at 50.0 µM), 19.5%. For the same compound, the growth inhibition in test [3] (setting [7]) is -1%; in test [3] (setting [8]) it was 84% (active); in test [3] (at 50.0 µM) it was -16.8%; in test [4] (setting [7]) it was 0%; in test [4] (setting [8]) it was 77% (active); in test [4] (at 50.0 µM), 89.4% (active). For the same compound, the growth inhibition was 2% in test [5] (setting [7]); 83% (active) in test [5] (setting [8]); 90.5% (active) in test [5] (at 50.0 µM); 4% in test [6] (setting [7]); 78% (active) in test [6] (setting [8]); -14.2% in test [6] (at 50.0 µM).
For the compound `CN(C)c1nc(Cl)nc2c1ncn2C1OCC(O)C(O)C1O` (configuration not stated), the growth inhibition in test [1] (setting [7]) is -4%; in test [1] (setting [8]), 3%; in test [1] (at 50.0 µM) it was 10.7%; in test [2] (setting [7]), -8%; in test [2] (setting [8]), 4%; in test [2] (at 50.0 µM), 22%. Also, the growth inhibition in test [3] (setting [7]) is 9%; in test [3] (setting [8]) it was 7%; in test [3] (at 50.0 µM), 5.05%; in test [4] (setting [7]), 1%; in test [4] (setting [8]) it was -6%; in test [4] (at 50.0 µM), 1.25%. Further, the growth inhibition in test [5] (setting [7]) is -1%; in test [5] (setting [8]), -7%; in test [5] (at 50.0 µM), -5.1%; in test [6] (setting [7]), 11%; in test [6] (setting [8]), 11%; in test [6] (at 50.0 µM), 42.5%.
Turning to `CC(C)(C)CC(C)(C)c1ccc(O)cc1O`, the growth inhibition was 7% in test [1] (setting [7]); 99% (active) in test [1] (setting [8]); 99.5% (active) in test [1] (at 50.0 µM); 7% in test [2] (setting [7]); 99% (active) in test [2] (setting [8]); 99.5% (active) in test [2] (at 50.0 µM). Besides, the growth inhibition in test [3] (setting [7]) was -3%; in test [3] (setting [8]) it was 99% (active); in test [3] (at 50.0 µM) it was 99.2% (active); in test [4] (setting [7]) it was 2%; in test [4] (setting [8]) it was 98% (active); in test [4] (at 50.0 µM), 98.8% (active). The growth inhibition in test [5] (setting [7]) was 36%; in test [5] (setting [8]), 99% (active); in test [5] (at 50.0 µM), 98.8% (active); in test [6] (setting [7]) it was 6%; in test [6] (setting [8]), 99% (active); in test [6] (at 50.0 µM) it was 99.3% (active).
As for `CC1=CC(=O)C(O)=C/C1=C\C=C\c1ccccc1`, the growth inhibition in test [1] (setting [7]) is 15%; in test [1] (setting [8]) it was 98% (active); in test [1] (at 50.0 µM), 99.2% (active); in test [2] (setting [7]) it was 23%; in test [2] (setting [8]), 99% (active); in test [2] (at 50.0 µM), 99% (active). In addition, the growth inhibition was 26% in test [3] (setting [7]); 99% (active) in test [3] (setting [8]); 49.4% in test [3] (at 50.0 µM); 6% in test [4] (setting [7]); 97% (active) in test [4] (setting [8]); 98.8% (active) in test [4] (at 50.0 µM). For the same compound, the growth inhibition in test [5] (setting [7]) was 11%; in test [5] (setting [8]), 98% (active); in test [5] (at 50.0 µM) it was 99% (active); in test [6] (setting [7]) it was 50%; in test [6] (setting [8]), 98% (active); in test [6] (at 50.0 µM), 99.2% (active).
In the case of `CCCCC(O)(c1ccc2nc(NC(=O)OC)[nH]c2c1)c1cccs1` (configuration not stated), the growth inhibition is -7% in test [1] (setting [7]); 58% in test [1] (setting [8]); 7.8% in test [1] (at 50.0 µM); -4% in test [2] (setting [7]); 62% in test [2] (setting [8]); 74.8% (active) in test [2] (at 50.0 µM). Besides, the growth inhibition in test [3] (setting [7]) is -4%; in test [3] (setting [8]), 69%; in test [3] (at 50.0 µM), 49.5%; in test [4] (setting [7]) it was -15%; in test [4] (setting [8]) it was 10%; in test [4] (at 50.0 µM), 36%. For the same compound, the growth inhibition in test [5] (setting [7]) is -8%; in test [5] (setting [8]), 41%; in test [5] (at 50.0 µM), 35.5%; in test [6] (setting [7]), -5%; in test [6] (setting [8]) it was 62%; in test [6] (at 50.0 µM), 94.5% (active).
Regarding `COC(=O)c1ccccc1NC(=S)NN(C)C`, the growth inhibition is 13% in test [1] (setting [7]); 20% in test [1] (setting [8]); -0.25% in test [1] (at 50.0 µM); 7% in test [2] (setting [7]); 17% in test [2] (setting [8]); -14.3% in test [2] (at 50.0 µM). Moreover, the growth inhibition was -5% in test [3] (setting [7]); 16% in test [3] (setting [8]); -8.9% in test [3] (at 50.0 µM); 9% in test [4] (setting [7]); 11% in test [4] (setting [8]); 18.2% in test [4] (at 50.0 µM). Moreover, the growth inhibition in test [5] (setting [7]) was -20%; in test [5] (setting [8]), 36%; in test [5] (at 50.0 µM), 3.85%; in test [6] (setting [7]), 16%; in test [6] (setting [8]), 28%; in test [6] (at 50.0 µM) it was -2%.
For the compound `COc1ccc2c3c(ccc2c1)NC(C(=O)O)CC3` (configuration not stated), the growth inhibition in test [1] (setting [7]) was 0%; in test [1] (setting [8]), 82% (active); in test [1] (at 50.0 µM), 60.5%; in test [2] (setting [7]) it was -11%; in test [2] (setting [8]), 56%; in test [2] (at 50.0 µM), -15.8%. Further, the growth inhibition was -2% in test [3] (setting [7]); 83% (active) in test [3] (setting [8]); 36% in test [3] (at 50.0 µM); -17% in test [4] (setting [7]); 41% in test [4] (setting [8]); 21.3% in test [4] (at 50.0 µM). Also, the growth inhibition in test [5] (setting [7]) is -6%; in test [5] (setting [8]), 82% (active); in test [5] (at 50.0 µM), 52%; in test [6] (setting [7]), 3%; in test [6] (setting [8]) it was 87% (active); in test [6] (at 50.0 µM), 61.1%.
